What all share (set-up): scale not given: direction of the effect not stated beside the values
In test [1] the target is Protein translocase subunit SecA (Escherichia coli (strain K12)) (UniProt P10408). Put plainly: Assay to Identify E. coli SecA ATPase Inhibitors. The class given is functional. The following applies: 30 µM.
Test [2] deals with T1, Ubiquitin-activating enzyme e1, putative (Leishmania donovani (strain BPK282A1)) (UniProt E9BSI1).
T1 sequence (whole entry): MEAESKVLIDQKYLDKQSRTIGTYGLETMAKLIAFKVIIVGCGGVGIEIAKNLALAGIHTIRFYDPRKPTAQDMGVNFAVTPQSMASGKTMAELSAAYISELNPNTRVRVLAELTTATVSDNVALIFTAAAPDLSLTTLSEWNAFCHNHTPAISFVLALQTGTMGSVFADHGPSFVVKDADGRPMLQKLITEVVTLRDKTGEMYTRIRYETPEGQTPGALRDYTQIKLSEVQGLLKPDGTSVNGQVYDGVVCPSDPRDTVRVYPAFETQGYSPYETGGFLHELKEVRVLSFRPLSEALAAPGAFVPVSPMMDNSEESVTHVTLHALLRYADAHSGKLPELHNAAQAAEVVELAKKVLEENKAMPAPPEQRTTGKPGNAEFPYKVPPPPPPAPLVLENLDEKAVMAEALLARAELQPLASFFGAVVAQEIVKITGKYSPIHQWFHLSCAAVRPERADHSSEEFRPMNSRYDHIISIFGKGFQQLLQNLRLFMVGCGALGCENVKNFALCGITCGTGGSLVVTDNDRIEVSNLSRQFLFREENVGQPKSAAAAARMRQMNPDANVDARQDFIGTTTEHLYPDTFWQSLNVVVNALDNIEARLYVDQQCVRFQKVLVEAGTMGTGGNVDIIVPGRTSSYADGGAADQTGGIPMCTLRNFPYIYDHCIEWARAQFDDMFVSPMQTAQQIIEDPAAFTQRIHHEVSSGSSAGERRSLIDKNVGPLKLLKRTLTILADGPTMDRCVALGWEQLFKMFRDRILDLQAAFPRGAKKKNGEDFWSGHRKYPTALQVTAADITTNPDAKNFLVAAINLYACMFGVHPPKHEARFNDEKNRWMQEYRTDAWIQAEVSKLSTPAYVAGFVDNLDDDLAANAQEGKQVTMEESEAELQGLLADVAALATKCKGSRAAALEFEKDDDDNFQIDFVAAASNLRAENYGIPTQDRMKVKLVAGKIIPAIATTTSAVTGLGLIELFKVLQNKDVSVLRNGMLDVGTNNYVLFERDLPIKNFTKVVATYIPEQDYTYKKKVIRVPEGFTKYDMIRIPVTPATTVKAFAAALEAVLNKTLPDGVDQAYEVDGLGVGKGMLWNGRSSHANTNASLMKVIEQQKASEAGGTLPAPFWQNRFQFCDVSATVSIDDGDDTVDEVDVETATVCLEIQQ
Nature of the test: Leishmania donovani Ubiquitin Activating Enzyme (LdE1). The class given is functional. Conditions: 30 µM.

Test [3] has as its target AMP-activated protein kinase, AMPK (Homo sapiens) (UniProt P54646+O43741+P54619+Q9UGJ0+Q9Y478+Q13131+Q9UGI9). Nature of the test: AMP-dependent Kinase enzyme assay. An in vitro enzyme assay that detects ADP turnover that is directly proportional to AMPK activity. This uses naive AMPK that is activated during the assay with MK-8722. The format is functional. Conditions: 30 µM.

In test [4] the target is Sialic acid-binding Ig-like lectin 9 (Homo sapiens) (UniProt Q9Y336). Nature of the test: Hs-Siglec9 ALPHAscreen SOP 20170721. Conditions: 10 µM.
Test [5] relates to Trypanosoma cruzi. Put plainly: Trypanosoma cruzi phosphomannomutase and mannose-1-phosphate guanylyltransferase assay. The class given is functional. Conditions: 10 µM.
In test [6] the target is T2, Arginase-2, mitochondrial (Homo sapiens) (UniProt P78540).
T2 sequence (whole entry): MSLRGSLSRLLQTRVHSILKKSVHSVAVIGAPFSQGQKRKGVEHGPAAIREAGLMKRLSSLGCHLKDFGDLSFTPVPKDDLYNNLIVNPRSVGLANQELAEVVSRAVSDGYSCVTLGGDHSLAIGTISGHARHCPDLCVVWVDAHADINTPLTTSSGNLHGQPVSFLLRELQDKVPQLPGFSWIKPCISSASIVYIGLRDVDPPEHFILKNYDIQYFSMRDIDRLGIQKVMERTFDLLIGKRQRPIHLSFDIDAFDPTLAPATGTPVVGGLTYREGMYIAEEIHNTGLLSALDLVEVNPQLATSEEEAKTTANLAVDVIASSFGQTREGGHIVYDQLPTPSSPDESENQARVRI
Nature of the test: in vitro enzyme assay to detect the production of urea directly proportional to the activity of Arginase II. Note: in the data most compounds retested in dose-response had high values. The format is functional. Conditions: 33.3 µM.

Test [7] addresses T3, Proteasome subunit beta (Trypanosoma cruzi) (UniProt O96673).
T3 sequence (whole entry): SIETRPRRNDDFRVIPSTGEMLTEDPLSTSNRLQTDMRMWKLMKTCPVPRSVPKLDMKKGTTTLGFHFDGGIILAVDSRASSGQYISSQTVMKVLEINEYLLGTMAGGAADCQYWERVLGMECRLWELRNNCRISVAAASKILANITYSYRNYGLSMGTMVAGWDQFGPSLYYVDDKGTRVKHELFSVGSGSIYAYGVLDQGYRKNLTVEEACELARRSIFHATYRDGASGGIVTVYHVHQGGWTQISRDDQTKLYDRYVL
Put plainly: Trypanosoma cruzi proteasome chymotrypsin-like activity (TcProtChymo) assay. Note: in the data most compounds retested in dose-response had high values. The format is functional. The following applies: 9.37 µM.

For test [8], the species on record is Homo sapiens. Put plainly: To identify inhibition of the IFN signalling (Jak-Stat) pathway via expression of an eGFP reporter gene under the control of an IFN-stimulated response element (ISRE) containing MxA promoter. The following applies: 30 µM. The format is functional. On the technique in general: Reporter assays use an easily measured gene product as a stand-in for the process of interest.

Test [9] deals with T4, Tyrosyl-tRNA synthetase, putative (Trypanosoma cruzi (strain CL Brener)) (UniProt Q4DSP6).
T4 sequence (whole entry): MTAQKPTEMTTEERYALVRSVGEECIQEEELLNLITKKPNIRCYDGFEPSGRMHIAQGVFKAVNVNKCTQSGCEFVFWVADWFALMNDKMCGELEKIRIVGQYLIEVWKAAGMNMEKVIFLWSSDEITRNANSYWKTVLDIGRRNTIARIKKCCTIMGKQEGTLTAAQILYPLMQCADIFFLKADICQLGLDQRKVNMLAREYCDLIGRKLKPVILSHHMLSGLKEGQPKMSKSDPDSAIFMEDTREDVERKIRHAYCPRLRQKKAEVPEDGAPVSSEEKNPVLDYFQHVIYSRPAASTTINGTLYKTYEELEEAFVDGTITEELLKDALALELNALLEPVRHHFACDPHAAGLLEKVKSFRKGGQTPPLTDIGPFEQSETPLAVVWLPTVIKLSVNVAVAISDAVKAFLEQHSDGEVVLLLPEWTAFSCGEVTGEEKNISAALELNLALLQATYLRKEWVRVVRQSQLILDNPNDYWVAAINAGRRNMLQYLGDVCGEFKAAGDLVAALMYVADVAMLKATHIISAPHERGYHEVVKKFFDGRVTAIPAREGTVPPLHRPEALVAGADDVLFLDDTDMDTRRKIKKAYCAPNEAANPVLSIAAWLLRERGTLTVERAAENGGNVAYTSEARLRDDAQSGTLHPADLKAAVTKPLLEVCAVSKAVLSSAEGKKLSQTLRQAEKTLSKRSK
Put plainly: Trypanosoma cruzi tyrosyl tRNA synthetase (TcYRS) _High Tyrosine SOP. Note: in the data most compounds retested in dose-response had high values. The format is functional. Conditions: 30 µM.

For test [10], the target named is T4, Tyrosyl-tRNA synthetase, putative (Trypanosoma cruzi (strain CL Brener)). Nature of the test: Trypanosoma cruzi tyrosyl tRNA synthetase (TcYRS) SOP. The format is functional. The following applies: 30 µM.
In test [11] the target is Chromo domain-containing protein 1 (Saccharomyces cerevisiae (strain ATCC 204508 / S288c) (Baker's yeast)) (UniProt P32657). Nature of the test: ScCHD-1 Enzyme Inhibition Assay. Note: in the data most compounds retested in dose-response had high values. The following applies: 30 µM. The format is functional.

Drawing on ChEMBL document CHEMBL3988442, “University of Dundee, Small-Polar-MMV Screening Library” (2021), this text covers Percent Effect for ten molecules.

For some assays here: Entries with a potency or affinity are not part of this list.

Sequence of Sialic acid-binding Ig-like lectin 9 (Homo sapiens) (Q9Y336 whole entry): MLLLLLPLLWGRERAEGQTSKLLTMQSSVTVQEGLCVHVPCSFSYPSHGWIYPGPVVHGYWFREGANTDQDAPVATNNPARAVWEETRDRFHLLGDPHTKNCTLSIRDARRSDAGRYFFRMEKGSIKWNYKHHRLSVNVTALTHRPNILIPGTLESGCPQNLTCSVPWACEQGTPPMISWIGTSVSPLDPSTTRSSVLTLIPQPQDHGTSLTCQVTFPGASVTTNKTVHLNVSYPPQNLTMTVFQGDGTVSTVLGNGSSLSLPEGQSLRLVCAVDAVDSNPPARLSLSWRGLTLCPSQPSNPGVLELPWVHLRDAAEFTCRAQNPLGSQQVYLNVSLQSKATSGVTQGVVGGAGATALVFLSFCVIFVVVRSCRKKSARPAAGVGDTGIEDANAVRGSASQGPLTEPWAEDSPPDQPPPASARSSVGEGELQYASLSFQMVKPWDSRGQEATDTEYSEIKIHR
Sequence of Protein translocase subunit SecA (Escherichia coli (strain K12)) (P10408 whole entry): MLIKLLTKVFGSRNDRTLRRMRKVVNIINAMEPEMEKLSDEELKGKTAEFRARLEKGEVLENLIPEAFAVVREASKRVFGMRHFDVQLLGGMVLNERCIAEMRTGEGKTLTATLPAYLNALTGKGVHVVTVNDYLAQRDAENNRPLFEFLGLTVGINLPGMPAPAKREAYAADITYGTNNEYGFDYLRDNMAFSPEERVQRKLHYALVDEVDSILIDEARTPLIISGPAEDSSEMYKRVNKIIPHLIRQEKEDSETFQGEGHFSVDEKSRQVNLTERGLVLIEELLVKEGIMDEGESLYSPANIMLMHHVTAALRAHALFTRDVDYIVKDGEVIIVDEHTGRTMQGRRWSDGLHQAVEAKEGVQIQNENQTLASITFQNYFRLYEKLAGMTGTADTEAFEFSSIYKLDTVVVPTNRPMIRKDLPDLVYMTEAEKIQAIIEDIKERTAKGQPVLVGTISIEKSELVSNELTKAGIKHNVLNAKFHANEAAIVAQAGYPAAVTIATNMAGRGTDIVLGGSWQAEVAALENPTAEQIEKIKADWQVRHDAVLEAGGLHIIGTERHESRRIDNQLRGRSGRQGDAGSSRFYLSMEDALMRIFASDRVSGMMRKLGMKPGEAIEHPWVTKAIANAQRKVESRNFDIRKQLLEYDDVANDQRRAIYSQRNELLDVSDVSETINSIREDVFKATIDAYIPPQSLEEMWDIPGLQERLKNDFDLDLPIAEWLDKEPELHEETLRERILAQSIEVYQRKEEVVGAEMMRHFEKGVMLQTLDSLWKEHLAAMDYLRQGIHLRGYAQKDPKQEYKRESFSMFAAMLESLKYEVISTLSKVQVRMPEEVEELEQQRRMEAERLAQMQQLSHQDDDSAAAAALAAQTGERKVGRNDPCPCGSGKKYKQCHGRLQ
Sequence of Chromo domain-containing protein 1 (Saccharomyces cerevisiae (strain ATCC 204508 / S288c) (Baker's yeast)) (P32657 whole entry, the tested form may be a part): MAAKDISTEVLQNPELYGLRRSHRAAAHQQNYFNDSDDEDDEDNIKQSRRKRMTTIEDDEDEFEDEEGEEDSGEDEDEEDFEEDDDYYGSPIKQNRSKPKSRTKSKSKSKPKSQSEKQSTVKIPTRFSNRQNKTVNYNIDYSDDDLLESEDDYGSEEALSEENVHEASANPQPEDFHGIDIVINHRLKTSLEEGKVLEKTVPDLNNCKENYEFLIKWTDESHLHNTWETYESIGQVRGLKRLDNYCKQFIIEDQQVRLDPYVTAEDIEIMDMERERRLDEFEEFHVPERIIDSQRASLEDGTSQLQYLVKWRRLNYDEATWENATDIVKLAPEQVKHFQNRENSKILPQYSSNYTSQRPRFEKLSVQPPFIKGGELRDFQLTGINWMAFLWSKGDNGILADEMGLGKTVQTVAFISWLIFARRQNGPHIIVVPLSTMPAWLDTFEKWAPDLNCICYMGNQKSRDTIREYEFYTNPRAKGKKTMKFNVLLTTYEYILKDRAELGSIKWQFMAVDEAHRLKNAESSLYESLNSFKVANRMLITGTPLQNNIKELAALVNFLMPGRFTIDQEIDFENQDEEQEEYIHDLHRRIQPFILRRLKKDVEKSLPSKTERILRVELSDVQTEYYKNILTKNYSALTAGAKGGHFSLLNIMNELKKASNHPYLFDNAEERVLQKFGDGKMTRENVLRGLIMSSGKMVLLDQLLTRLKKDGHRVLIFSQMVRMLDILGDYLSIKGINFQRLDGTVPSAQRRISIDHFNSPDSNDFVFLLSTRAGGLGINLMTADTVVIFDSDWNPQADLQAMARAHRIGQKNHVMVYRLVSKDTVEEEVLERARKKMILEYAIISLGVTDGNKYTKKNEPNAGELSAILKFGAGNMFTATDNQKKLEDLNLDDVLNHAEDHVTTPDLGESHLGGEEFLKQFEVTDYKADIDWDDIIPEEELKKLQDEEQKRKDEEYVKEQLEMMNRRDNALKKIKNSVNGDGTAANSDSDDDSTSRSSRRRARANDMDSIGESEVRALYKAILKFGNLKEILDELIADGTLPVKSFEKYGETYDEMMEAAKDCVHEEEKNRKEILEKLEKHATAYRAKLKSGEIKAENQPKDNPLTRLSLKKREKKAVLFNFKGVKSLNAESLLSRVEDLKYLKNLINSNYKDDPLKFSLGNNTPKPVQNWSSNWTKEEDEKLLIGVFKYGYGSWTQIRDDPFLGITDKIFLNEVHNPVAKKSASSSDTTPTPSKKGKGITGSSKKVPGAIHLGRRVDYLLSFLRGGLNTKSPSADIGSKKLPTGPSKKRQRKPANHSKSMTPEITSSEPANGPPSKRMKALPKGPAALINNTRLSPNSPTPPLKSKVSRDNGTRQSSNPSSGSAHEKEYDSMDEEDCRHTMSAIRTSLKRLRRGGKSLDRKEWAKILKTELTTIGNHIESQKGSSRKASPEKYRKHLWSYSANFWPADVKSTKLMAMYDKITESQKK

For `COc1cccn(CC(=O)N(C)CCOc2cc(C)cc(C)c2)c1=O`, the Percent Effect was -5.42% in [1]; 8.22% in [2]; -63.8% in [3]; 11.9% in test [4]; 2.98% in test [5]; -12.8% in [6]. The Percent Effect was 15.2% in [7]; -0.398% in [8]; -2.08% in test [9]; 3.7% in test [10]; -0.823% in test [11].

Consider `CCC(C)NC(=O)Nc1ccc(CN2CCOC2=O)cc1` (stereo not given), for which the Percent Effect in test [1] was -5.29%; in test [2] it was -6.94%; in test [3], -16.3%; in test [4], -0.797%; in [5], -5.15%; in test [6], 0%. For the same molecule, the Percent Effect in [7] is 12.1%; in [8], 21%; in [9], -2.1%; in test [10], -5.13%; in test [11], -1.28%.

On to `CCCc1nnsc1C(=O)NCC1CCN(S(C)(=O)=O)CC1`, for which the Percent Effect in test [1] was -4.49%; in test [2], 16.4%; in [3], -9.31%; in [4], 9.94%; in [5], 1.57%; in test [6], 0.455%. In addition, the Percent Effect in [7] is 20.1%; in test [8], 9.73%; in [9] it was 7.53%; in [10], 17.5%; in test [11] it was -6.78%.

As for `Cc1nc(C2CCCN(C(=O)c3cccc(S(C)(=O)=O)c3)C2)no1` (stereo not given), the Percent Effect is -1.36% in test [1]; -1.27% in test [2]; 5.98% in test [3]; 4.04% in test [4]; -1.95% in test [5]; 7.96% in test [6]. Besides, the Percent Effect is 12.3% in [7]; -20.9% in test [8]; 0% in test [9]; 0% in [10]; 3.1% in test [11].

Turning to `COc1ccc(OC)c(C(O)CN2CC(n3cccn3)C2)c1` (stereo not given), the Percent Effect was -3.82% in test [1]; -10.5% in test [2]; 2.67% in [3]; 6.6% in [4]; 9.02% in test [5]; 4.98% in [6]. Moreover, the Percent Effect is 9.52% in test [7]; -12.8% in [8]; 6.37% in test [9]; 9.76% in test [10]; -8.21% in [11].

Turning to `CCc1cccc(NS(=O)(=O)c2cc3c(c(C(=O)O)c2)OCCO3)c1`, the Percent Effect in [1] was -5.6%; in test [2], 1.27%; in [3], -5.84%; in test [4], 0.409%; in [5], -1.33%; in [6], -0.645%. In addition, the Percent Effect in test [7] is 20.9%; in test [8], -2.39%; in test [9] it was -7.29%; in test [10], -7.59%; in test [11], -30.6%.

Take `O=C(CNCCn1cccn1)NCC1(c2ccccc2)CC1`: the Percent Effect is -0.0759% in [1]; -2.6% in test [2]; 8.25% in test [3]; 8.53% in test [4]; 1.27% in test [5]; 1.47% in test [6]. For the same molecule, the Percent Effect is -3.96% in [7]; 7.94% in test [8]; 3.81% in test [9]; 7.06% in test [10]; -6.43% in test [11].

As to `Cn1ccnc1CN1CCN(c2ccc(C#N)cc2F)CC1`, the Percent Effect is -4.37% in test [1]; 21.6% in [2]; -10.5% in test [3]; 15.7% in test [4]; 3.44% in test [5]; 4.25% in [6]. For the same molecule, the Percent Effect in test [7] was 11.1%; in test [8], 17.8%; in test [9], 6.93%; in [10], 23.2%; in test [11], -6.24%.

On to `Cc1cnn(C2CCCN(C(=O)Cc3cn4ccccc4n3)C2)c1` (stereo not given), for which the Percent Effect is -5.24% in test [1]; 19% in test [2]; -2.41% in test [3]; -0.453% in [4]; -0.103% in test [5]; -1.5% in test [6]. Further, the Percent Effect in [7] was 11.8%; in [8], 4.05%; in [9], 1.04%; in test [10], 17.7%; in test [11], -26.5%.

`CCS(=O)(=O)N1CCC(c2cc3n(n2)[C@@H](C(F)(F)F)C[C@@H](C)N3)CC1`: the Percent Effect was -3.21% in test [1]; 9.46% in test [2]; -29.7% in [3]; -2.76% in test [4]; -4.15% in [5]; 2.09% in test [6]. Also, the Percent Effect in [7] was 4.37%; in [8] it was 11.3%; in [9] it was -1.07%; in test [10], 6.49%; in [11], -7.22%.
